Assay outcomes (PubChem)
Sampled rows, rich in hits. Any-hit rate of the full collection: about 21%.
Pf growth 48h = inhibits P. falciparum growth in the first generation, 48 h | P. falciparum luciferase growth in erythrocytes, 48 h | Potency, µM (top dose mostly 28.7 µM), for the others: top-dose activity change, negative = inhibition, usual class: inhibitors | 310,000 tested, 5.9% active | AID 504832; further: potency means the concentration at half of the fitted maximal effect; on the % scale 0 is the no-effect control and ±100 the full control effect
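Here the parasites carry a stable luciferase gene and grow inside erythrocytes in Albumax-based RPMI medium with compound for one erythrocytic cycle. Activity is scored as loss of luminescent signal.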
Pf growth 96h = P. falciparum growth inhibition at 96 hour, primary screen for plastid delayed-death inhibitors | Potency, µM (top dose mostly 28.7 µM), for the others: top-dose activity change, negative = inhibition, most hits filed as inhibitors | 320,000 tested, 6.9% active | AID 504834 | P. falciparum luciferase reporter growth, 96 h; further: potency means the concentration at half of the fitted maximal effect; on the % scale 0 is the no-effect control and ±100 the full control effect
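96 h incubation, 37 C, 5% CO2, of luciferase-reporter P. falciparum-infected RBCs (2% hematocrit, 0.05% parasitemia final) with test compounds; endpoint luminescence.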
AMA1-RON2 inh = disrupts binding of P. falciparum AMA1 to RON2; AlphaScreen AMA1-biotinylated RON2 peptide binding; Potency, µM (titrated, usually from 58.2 µM), for the others: top-dose activity change, negative = inhibition, hits mostly inhibitors; 360,000 tested, 0.2% active; AID 720542;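 further: potency means the concentration at half of the fitted maximal effect; 0% = vehicle wells and -100% = peptide control; nearly all actives have a fitted effect of over 45% in size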
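AMA1 (3D7) with his tag at 25 nM final met compounds first, then biotinylated RON2 peptide at 25 nM; detection used donor plus acceptor beads, 10 µg/mL apiece, read by AlphaScreen after 30 min at room temperature.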
HCV inhibitor = HCV inhibition; Huh7.5.1 HCVcc-Cre infection, luciferase reporter, 44 h; Potency, µM (highest dose often 41.8 µM), for the others: at the highest dose activity change, negative = inhibition, most hits filed as inhibitors; 340,000 tested, 3.4% active; AID 651820; further: potency means the concentration at half of the fitted maximal effect; on the % scale 0 is the no-effect control and ±100 the full control effect
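HCVcc-Cre virus at an moi near 0.5 was added right after compound to cells cultured 4 h from seeding (1,000 cells/well). Luciferase activity was determined 44 h later, 15 min after substrate addition at RT.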
CHX counter = counter-screen for Shiga toxin inhibitors: cycloheximide protein synthesis inhibition. cell reporter, cycloheximide protein synthesis inhibition counterscreen. max response, %. 300,000 tested, 12% active. AID 2314; in the data active means max response mostly above about 13%, no sharp cut-off; inactive means mostly below about 14%; further: read at 38.3 µM for the half of the compounds with a filed dose; 0% is about no effect
Shiga inhibitor = Shiga toxin inhibition; Vero cells, Shiga toxin protein synthesis inhibition reporter; inhibition, % at 38.7 µM; 290,000 tested, 9.2% active; AID 2315; in the data active means inhibition mostly above about 28%, no sharp cut-off; inactive means mostly below about 43%; further: 0% is about no effect
An asterisk follows results filed as active; ? = inconclusive; nt = not tested or not shown; [ ] = dose if it differs, or a comment. Unless noted, the call rests on the fitted dose curve; in most records, active means well fitted curve in the direction sought with a large enough effect; inconclusive means small, poorly fitted or top-dose-only effect, or another doubt; inactive means no such curve, though single readings can be large; an effect the other way counts as inactive or inconclusive.

SMILES	Pf growth 48h	Pf growth 96h	AMA1-RON2 inh	HCV inhibitor	CHX counter	Shiga inhibitor
COCc1c(C(=O)N/N=C(/C)c2ccc(OCc3ccccc3)cc2)nnn1-c1nonc1N	45%	47%	3%	21%	23*	97*
CN(CC(=O)Nc1cccc(F)c1)C(=O)C1CCC(C(=O)N(C)CC(=O)Nc2cccc(F)c2)CC1 (stereo not drawn)	nt	nt	14%	-3%	nt	nt
Cc1nc2c(OCCN3C(=O)c4ccccc4C3=O)cccn2c1N(C)C(=O)CCC1CCCC1	nt	nt	-4%	nt	nt	nt
O=C(CN1CCCCC1)N1N=C(c2cccs2)CC1c1cccs1 (stereo not drawn)	-12%	?	0%	-7%	-1	-4
O=C(COC(=O)C1=COCCO1)Nc1ccc(F)cc1	4%	19%	0%	-11%	nt	nt
Cc1ccc(S(=O)(=O)NCc2ccc(C(=O)N3CCN(Cc4ccccc4)CC3)cc2)cc1	nt	?	-7%	4µM*	-7	-14
COc1cc2ccccc2cc1C(=O)N/N=C/c1cccs1	nt	nt	12%	nt	nt	nt
COc1ccc(OC)c(-c2csc(NC(=O)Cc3ccccc3F)n2)c1	?	-10%	-20%	?	28*	41*
O=c1c(N=Nc2ccc(O)cc2)c(-c2ccccc2)[nH]n1-c1ccc([N+](=O)[O-])cc1	11%	11%	10%	?	-3	-12
O=C(NCc1ccccc1Cl)c1ccc(CSc2nc3ccncc3[nH]2)cc1	12µM*	?	-10%	-5%	-4	-5
CC(C)c1ccc(-c2noc(C3CCCN(C(=O)c4ccc(F)cc4F)C3)n2)cc1 (stereo not drawn)	?	51%	8%	11µM*	55*	38*
FC1(F)C(F)(F)C(F)(F)C2(F)C(F)(F)C(F)(F)C(F)(F)C(F)(F)C2(F)C1(F)F (stereo not drawn)	-3%	-10%	nt	nt	nt	nt
COc1ccc(SC[C@H](Cc2ccccc2)N2CC[C@@H](NC(=O)OCc3ccccc3)CCC2=O)cc1	7.4µM*	?	-8%	?	nt	nt
O=c1c(C=NCc2cccnc2)c(C(F)(F)F)[nH]n1-c1nc2ccccc2s1	-10%	16%	12%	7%	-3	1
CCOC(=O)c1sc(NC(=O)C2CC2)cc1C	?	?	-4%	-25%	15*	38*
N#C/C(=C\c1cccs1)C(=O)NCC1CCCO1 (stereo not drawn)	58%	6%	4%	1%	25*	80*
CC1CN(CCOc2ccc([N+](=O)[O-])cc2)CC(C)O1 (stereo not drawn)	32%	-12%	-15%	-10%	-3	10
Nc1nccc(-c2cc(-c3ccc(Cl)cc3Cl)no2)n1	398%	23%	-9%	-3%	42*	54*
COc1ccc(-c2ccc(C(=O)Nc3cccc(NS(C)(=O)=O)c3)c3occc23)c(C)c1	nt	nt	-22%	nt	nt	nt
Cc1nn(-c2ccccc2)c(N2CCCC2)c1/C=N/NC(=S)Nc1ccccc1F	10µM*	?	77%	?	72*	98*
Cn1[nH]c(C(F)(F)F)cc1=O	?	?	2%	7%	-4	-8
O=C(CCCOc1ccccc1)Nc1cccnc1	-4%	?	3%	7%	-2	-4
CCOC(=O)Cc1csc(NC(=O)c2sc3nc4c(C)cc(C)cc4cc3c2N)n1	?	?	78%	?	20*	12
O=C(Nc1ccc2ccccc2c1)OC1CCS(=O)(=O)C1 (stereo not drawn)	nt	nt	0%	nt	nt	nt
CCCc1c(C(=O)N/N=C/c2cccc3ccccc23)nnn1-c1nonc1N	-25%	?	12%	?	-4	4
SMILES	Pf growth 48h	Pf growth 96h	AMA1-RON2 inh	HCV inhibitor	CHX counter	Shiga inhibitor
Cn1c(COc2ccccc2Br)nc2ccccc21	149%	?	-2%	-22%	44*	56*
O=C(Nc1ccc2c(c1)OCO2)c1cc(-c2ccncc2)nc2ccccc12	?	?	-23%	?	19*	21
CCOC(=O)c1sc(NC(=O)c2cccc(S(=O)(=O)N3CCN(C)CC3)c2)cc1C	2.3µM*	-9%	-9%	?	31	17
O=C(c1cccc(Cl)c1)N1CCC(N2CCC(C(=O)N3CCCC3)CC2)CC1	?	15µM*	1%	?	21*	-1
Nn1c(SCc2cn3ccccc3n2)nnc1-c1ccncc1	-2%	4%	-9%	25%	2	-11
Cc1ccccc1NC(=O)NCCCN1CCN(c2ccccc2)CC1	nt	2.3µM*	-13%	12%	1	-15
COC(=O)c1sc(N)c(C(=O)OC)c1COC(=O)C12CC3CC(CC(O)(C3)C1)C2	0%	?	0%	-7%	-3	-8
O=S(=O)(NCCN1CCOCC1)c1cc(Cl)ccc1Cl	2%	6.6µM*	5%	16%	-1	0
CCCOC(=O)c1ccc(NC(=O)c2ccoc2C)cc1	180%	-6%	4%	?	41*	88*
Cc1cc(C)c2c(C)c(C(=O)NCc3ccncc3)oc2c1	?	33%	-5%	2µM*	-2	-2
COC(=O)c1cccc(C23CC4(C2)[C@H](CN(Cc2ccc(C(F)(F)F)cc2)[C@@H]4c2ccccc2)C3c2ccccc2)c1 (stereo partly drawn)	?	?	-9%	-3%	-4	-6
CCN(CC)S(=O)(=O)c1cc(C(=O)Nc2ccccc2[N+](=O)[O-])ccc1Cl	26%	55%	?	?	27*	41*
O=C(COc1ccccc1Cl)Nc1ccccc1C(=O)N1CCOCC1	15%	?	-11%	4%	18*	29
O=C(O)[C@H]1CN(C/C=C/P(=O)(O)O)CCN1	-2%	12%	nt	nt	nt	nt
CCCCN1CC(C)(C)[C@H](CC(=O)NC)C1=O	nt	nt	0%	nt	nt	nt
CC(=O)N(CCc1ccccc1)Cc1cc2ccc(C)c(C)c2[nH]c1=O	32%	?	0%	-12%	-1	nt
O=C(O)/C=C/c1cn(-c2ccccc2)nc1-c1ccccc1	16%	5.9µM*	8%	13%	14	20
COc1ccc(C(=O)Nc2ccc(C(=O)O)cc2NC(=O)c2ccc(OC)cc2)cc1	8%	-11%	9%	19%	1	-6
Cc1ccc2nc(NC(=O)C3CCCN3C(=O)OC(C)(C)C)sc2c1 (stereo not drawn)	3%	11%	-17%	-11%	16	16
COCCNC(=S)Nc1ccc2nc(N3CCN(C)CC3)cc(C)c2c1	0%	-75%	0%	-7%	0	-5
CC(=O)C1=C(O)C(=O)N(c2ccc(O)cc2)C1c1ccccc1Cl (stereo not drawn)	8%	?	-7%	20%	-4	-4
